# Experimental data published in PubChem BioAssay AID651818 (Broad Institute, 2012).
# Results with a measured potency or affinity are listed apart. Inconclusive results are not listed. Active and inactive are the calls of the source. Cut-off read from the data, not from the text of the source: inconclusive = activity change below about -55%; inactive = above that.
# Experiment: intracellular Trypanosoma cruzi inhibitors in host cells – cell-based, plate reader, cherry-pick samples, set 3, dose response (AID 651818)
# Settings: series mostly up to 10 µM
row,SMILES,outcome
1,C[C@H](CO)N1C[C@H](C)[C@H](CN(C)C(=O)Nc2ccccc2)Oc2c(NC(=O)Nc3ccc(C(F)(F)F)cc3)cccc2C1=O,inactive
2,C[C@H](CO)N1C[C@H](C)[C@H](CN(C)C(=O)NC2CCCCC2)Oc2c(NS(=O)(=O)c3ccc(F)cc3)cccc2C1=O,inactive
3,Cc1noc(C)c1NC(=O)N(C)C[C@@H]1Oc2c(NC(=O)NC3CCCCC3)cccc2C(=O)N([C@@H](C)CO)C[C@@H]1C,inactive
4,C[C@@H]1CN([C@@H](C)CO)C(=O)c2cccc(NS(=O)(=O)c3cn(C)cn3)c2O[C@H]1CN(C)C(=O)Nc1ccc(F)cc1,inactive
5,Cc1noc(C)c1S(=O)(=O)Nc1cccc2c1O[C@@H](CN(C)CC1CC1)[C@@H](C)CN([C@H](C)CO)C2=O,inactive
6,C[C@H](CO)N1C[C@H](C)[C@@H](CN(C)S(=O)(=O)c2ccc(Cl)cc2)Oc2c(NC(=O)C3CC3)cccc2C1=O,inactive
7,CNC[C@H]1Oc2c(NS(=O)(=O)c3cccs3)cccc2C(=O)N([C@@H](C)CO)C[C@@H]1C,inactive
8,C[C@H](CO)N1C[C@H](C)[C@@H](CN(C)S(=O)(=O)c2ccc(F)cc2)Oc2c(NC(=O)C3CCOCC3)cccc2C1=O,inactive
9,C[C@H]1CN([C@@H](C)CO)C(=O)c2cccc(NS(=O)(=O)c3cccs3)c2O[C@@H]1CN(C)C(=O)NC1CCCCC1,inactive
10,C[C@H](CO)N1C[C@H](C)[C@@H](CN(C)S(=O)(=O)c2ccc(Cl)cc2)Oc2c(NC(=O)c3cnccn3)cccc2C1=O,inactive
11,C[C@@H]1CN([C@@H](C)CO)C(=O)c2cccc(NC(=O)Nc3ccccc3)c2O[C@@H]1CN(C)S(=O)(=O)c1cn(C)cn1,inactive
12,C[C@H](CO)N1C[C@H](C)[C@H](CN(C)S(C)(=O)=O)Oc2c(NS(=O)(=O)c3ccc(F)cc3)cccc2C1=O,inactive
13,C[C@@H]1CN([C@@H](C)CO)C(=O)c2cccc(NC(=O)c3cnccn3)c2O[C@@H]1CN(C)S(=O)(=O)c1cccs1,inactive
14,C[C@H]1CN([C@@H](C)CO)C(=O)c2cccc(NC(=O)c3ccncc3)c2O[C@@H]1CN(C)S(=O)(=O)c1ccccc1,inactive
15,C[C@@H]1CN([C@H](C)CO)C(=O)c2cccc(NS(=O)(=O)c3cn(C)cn3)c2O[C@@H]1CN(C)CC1CCCCC1,inactive
16,Cc1ccc(S(=O)(=O)Nc2cccc3c2O[C@H](CN(C)C(=O)NC(C)C)[C@@H](C)CN([C@H](C)CO)C3=O)cc1,inactive
17,C[C@@H]1CCCCO[C@@H](CN(C)Cc2ccc(C(F)(F)F)cc2)[C@@H](C)CN([C@H](C)CO)C(=O)c2cc(NC(=O)Nc3ccc4c(c3)OCO4)ccc2O1,inactive
18,Cc1ccc(S(=O)(=O)N(C)C[C@H]2Oc3c(NC(=O)Nc4c(C)noc4C)cccc3C(=O)N([C@@H](C)CO)C[C@H]2C)cc1,inactive
19,C[C@H](CO)N1C[C@H](C)[C@@H](CN(C)C(=O)Nc2ccc(C(F)(F)F)cc2)Oc2c(NS(=O)(=O)c3ccc(Cl)cc3)cccc2C1=O,inactive
20,Cc1noc(C)c1NC(=O)Nc1cccc2c1O[C@@H](CN(C)C(=O)NC1CCCCC1)[C@@H](C)CN([C@@H](C)CO)C2=O,inactive
21,C[C@H](CO)N1C[C@H](C)[C@@H](CN(C)C(=O)Nc2ccc3c(c2)OCO3)Oc2c(NC(=O)C3CCOCC3)cccc2C1=O,inactive
22,C[C@@H]1CN([C@@H](C)CO)C(=O)c2cccc(NC(=O)c3ccncc3)c2O[C@@H]1CN(C)C,inactive
